# Laboratory results taken from PubChem BioAssay AID651812 (National Center for Advancing Translational Sciences (NCATS), 2012).
# The campaign covered roughly 2,100 compounds. About 650 (31%) were called active. Another 16% or so got no clear call; they are omitted. This is one part of the list. Unmarked numbers belong to inactive results. The call rests on the fitted dose curve; in most records, active means well fitted inhibition curve with a large enough effect; inconclusive means small, poorly fitted or top-dose-only effect; inactive means flat fitted curve, though single readings scatter.
# Experiment: qHTS for inhibitors of Vif-A3G interactions: Cherry picks; further: nearly all actives have a fitted effect of over 80% in size; on activity, negative = fluorescence increase: % of control where 0% means no effect
# Settings: HeLa A3G-eYFP + Vif (tagged APOBEC3G with the HIV-1 protein that degrades it), 24 h; Potency: eYFP fluorescence increase; series mostly up to 36.9 µM; activity, negative = fluorescence increase: at the top concentration
# Method in brief: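 Cherry-picked compounds tested at several concentrations on A3G-eYFP/Vif HeLa cells for 24 hours; loss of Vif-driven degradation read as eYFP fluorescence by cytometric plate imaging, 488 nm excitation, 500-530 nm emission.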
# Potency means the concentration at half of the fitted maximal effect.
SMILES,"activity, negative = fluorescence increase",Potency
COc1ccccc1-c1nnc2sc(-c3cc4ccccc4o3)nn12,-6.49%,–
O=C(Cc1ccccc1)NCc1ccc(-n2cccc2)cc1,-1.88%,–
Cc1ccc2[nH]c(C(=O)NN=C3CCCCC3)c(-c3ccccc3)c2c1,0.458%,–
COc1ccc2c(c1)/C(=C\c1cccc(/C=C3/C(=O)Nc4ccc(OC)cc43)n1)C(=O)N2,0.897%,–
COc1ccccc1C(=O)N1CCN(c2cccc(Cl)c2)CC1,-4.75%,–
COc1ccccc1Nc1cc2cc(Br)ccc2c(=O)[nH]1,-6.94%,–
Cc1c(C(=O)OC2CCCCC2)[nH]c2c1C(=O)CC(c1ccccc1Cl)C2 (stereo not given),-1.35% [at 46.1 µM],–
COc1ccc(N=Cc2c(O)c3ccccc3n2C(C)=O)cc1,–,18.4 µM (active)
Cc1ccc2nc3sc(C(=O)N4CCCc5ccccc54)c(N)c3cc2c1,–,14 µM (active)
COc1cccc(C(=O)Nc2sc3c(c2C#N)CCN(C(C)=O)C3)c1,-8.68%,–
CCCCCS(=O)(=O)c1oc(-c2cccs2)nc1S(=O)(=O)c1ccc(C)cc1,1.58% [at 46.1 µM],–
CCCCN1C(=O)c2cccc3cc(O)cc(c23)C1=O,–,16.4 µM (active)
COc1cc(/C=C(\C#N)c2nc3ccccc3[nH]2)ccc1O,–,5.8 µM (active)
COc1ccc(-c2cc(NC(C)=O)c3ncc(-c4cc(OC)c(OC)c(OC)c4)n3c2)cn1,-25.2%,–
NC(=S)N/N=C/c1ccccc1OC(=O)/C=C/c1ccccc1,1.01% [at 46.1 µM],–
N#Cc1c(NC(=O)/C=C/C(=O)O)sc2c1CCN(Cc1ccccc1)C2,-27.1% [at 46.1 µM],–
CC(=O)Nc1ccc(S(=O)(=O)N2CCSc3ccccc32)cc1,-1.38%,–
Cc1ccc(C2NC(=O)c3ccccc3N2)s1 (stereo not given),-2.05%,–
Cc1sc(-c2cc3c([nH]c2=O)CC(c2ccccc2)CC3=O)nc1-c1ccc(Cl)cc1 (stereo not given),–,20.6 µM (active)
COc1ccc(/C=N/NC(=O)c2[nH]nc3c2CCc2ccccc2-3)cc1OC,-16.8%,–
CN1CCC(OC(=O)c2cc3cc(Cl)cc(Cl)c3oc2=O)CC1,-0.249%,–
Cn1cc(/C=C/c2ccc3ccccc3n2)c2ccccc21,–,20.6 µM (active)
Cc1ccc(-c2ccc(/C=N/NC(N)=S)o2)cc1,10.9% [at 46.1 µM],–
N#Cc1sc2nc(-c3cccs3)cc(-c3ccc(Cl)cc3)c2c1N,–,15.8 µM (active)
COc1ccc(Cl)cc1NC(=O)CN(C)CC(=O)Nc1ccccc1N1CCOCC1,-10.8%,–

SMILES,"activity, negative = fluorescence increase",Potency
COc1ccc(-c2csc(-c3ccc(O)cc3)n2)cc1,0.669%,–
CCOC(=O)Cc1ccc(Nc2nc3cc(-c4sccc4C)sc3c(=O)n2C)cc1,1.41%,–
Cc1ccc2ccc3c(c2n1)NS(=O)(=O)c1ccc(C(F)(F)F)cc1-3,-3.25% [at 46.1 µM],–
Cc1c(C(=O)C(=O)N2CC=C(c3ccccc3)CC2)c2ccccc2n1C,-12.3%,–
CC(NC(=O)/C(C#N)=C/c1ccc([N+](=O)[O-])o1)c1ccccc1 (stereo not given),–,16.4 µM (active)
COc1ccccc1NC(=O)Cc1ccc(-c2ccccc2)cc1,5.42% [at 46.1 µM],–
O=C1/C(=C\c2ccc(O)cc2)SC(=S)N1Cc1ccccc1,8.8% [at 46.1 µM],–
CCC1=Nc2cc(C(=O)NCc3cccnc3)ccc2Sc2ccc(C)cc21,-8.44%,–
O=C(O)c1cc(-c2ccc(/C=C3/SC(=S)N(Cc4ccccc4)C3=O)o2)ccc1Cl,–,18.4 µM (active)
CN1/C(=C\C=C2/SC(=S)N(CC(=O)O)C2=O)C(C)(C)c2ccccc21,–,1.3 µM (active)
O=C1/C(=C/c2ccc(O)cc2)SC(=S)N1CC1CCCO1 (stereo not given),2.84% [at 46.1 µM],–
COc1ccc(-c2cnc3c(NC=O)cc(-c4cc(OC)c(OC)c(OC)c4)cn23)cc1OC,-7.24%,–
COc1ccc(-n2c(O)c(/C=N/NS(=O)(=O)c3ccc(C)c([N+](=O)[O-])c3)c3ccccc3c2=O)cc1OC,–,11.6 µM (active)
CCOc1cc(/C=C/C(=O)c2ccc(OC)c(CN3CCOCC3)c2)cc(Br)c1O,–,18.4 µM (active)
Cc1cc(-c2ccccc2)nc(N/N=C/c2ccccc2F)n1,4.5% [at 46.1 µM],–
CCN(CC)c1ccc2cc(-c3nc(-c4cccs4)no3)c(=O)oc2c1,–,2.91 µM (active)
Cc1cc(NC(=O)/C(C#N)=C/c2ccc(-c3ccc(SC(F)F)cc3)o2)n(-c2ccccc2)n1,–,10.3 µM (active)
Cc1nc(SCC(=O)c2ccccc2)c(C#N)c(-c2ccco2)c1C(=O)NCc1ccco1,-3.59%,–
CSc1cccc(NC(=O)c2cc3c(COC(C)=O)cnc(C)c3oc2=O)c1,-0.348% [at 46.1 µM],–
CCN(CC)c1ccc2cc(-c3nc(-c4ccccc4)no3)c(=O)oc2c1,–,4.61 µM (active)
O=C(Nc1ncc(Cc2ccc(SC(F)F)cc2)s1)c1ccccc1,-0.547%,–
O=CNc1ccc2c3c(cccc13)-c1ccccc1-2,–,15.8 µM (active)
O=Cc1sc(Nc2ccccc2)nc1Cl,–,23.1 µM (active)
CCOC(=O)/C=c1\s/c(=C\c2ccccc2C)c(=O)n1CC(=O)NCc1ccc2c(c1)OCO2,–,15.8 µM (active)
N#Cc1ccc(-c2cccs2)nc1SCc1c(F)cccc1Cl,-17.2% [at 46.1 µM],–

SMILES,"activity, negative = fluorescence increase",Potency
CCN(CC)c1nc(C)c(C(=S)Nc2cc([N+](=O)[O-])ccc2Cl)s1,7.74% [at 46.1 µM],–
CCOC(=O)c1sc(NC(=S)NC(=O)c2ccco2)nc1C,10.5% [at 46.1 µM],–
Cc1cccc(CSc2nc(-c3cccs3)ccc2C#N)c1,-21.7% [at 46.1 µM],–
CC(C)NC(=S)N/N=C/c1sc(N2CCCCC2)nc1-c1cccs1,–,23.1 µM (active)
CC(=O)Nc1cccc(-c2ccnc3c2CC(C)(C(=O)NCc2ccccc2)O3)c1 (stereo not given),-10.7%,–
CC#Cc1cc2c(cc1O)CCC1C2CCC2(C)C(O)CCC12 (stereo not given),-0.688%,–
COC(=O)CCC(=O)NC(=S)Nc1sc(C)c(C)c1C(N)=O,-18.9%,–
CCOC(=O)C(C)Oc1cccc2c(=O)n(CC(=O)NCc3ccco3)ccc12 (stereo not given),-19.4%,–
O=C(c1ccccc1)c1c2c(cc3sc4ccccc4[n+]13)-c1cccc3cccc-2c13,-3.2%,–
Cc1cc(NC(=O)/C(C#N)=C\c2ccc(-c3ccc(SC(F)F)cc3)o2)n(-c2ccccc2)n1,–,14.6 µM (active)
Cc1ccc(/C=N/NC(=O)c2ccc3ccccc3c2)s1,-17.8%,–
O=c1[nH]cnc2n[nH]nc12,-24.1% [at 46.1 µM],–
Cc1cc(N2CCN(Cc3cn(C)nc3-c3ccccc3F)CC2)cc(C)n1,-6.76%,–
CCCCCCc1cc2cc(-c3nnc(-c4ccccc4)o3)c(=O)oc2cc1O,–,1.58 µM (active)
COc1ccc(NC(=O)c2sc3nc(-c4cccnc4)ccc3c2N)cc1OC,–,3.66 µM (active)
COc1cccc(/C(O)=C/c2nc3ccc(C(=O)NCCc4cccc(C)c4)cc3[nH]c2=O)c1,–,11.6 µM (active)
O=[N+]([O-])c1ccccc1C=NNC(=S)NN=Cc1ccccc1[N+](=O)[O-],-14.3%,–
CCc1ccc(CNC(=O)Cc2ccc(NC(=O)C3=C(C)OCCS3)cc2)cc1,-1.61%,–
Cc1cc(-c2ccccc2)c2c3c(c(-c4ccccc4)n2n1)c(=O)n(C)c(=O)n3C,–,18.4 µM (active)
CCOc1ccc(-c2cc(C(=O)N/N=C(\C)c3cccnc3)c3ccccc3n2)cc1,-5.98%,–
COc1ccccc1-c1c(C#N)c(N)nc2c1CCc1ccccc1-2,0.0212%,–
NC(=O)c1ccc(Cn2c(C(=O)c3cc(Cl)c(N)c(Cl)c3)c3ccccc3[n+]2[O-])cc1,-3.16%,–
O=C(N/N=C/c1ccco1)c1cc(-c2ccncc2)nc2ccccc12,-8.06%,–
COc1ccc(C(=O)Nc2cccc(/C=C/c3nc4ccccc4c(=O)[nH]3)c2)cc1,-4.28%,–
COc1cc(-c2noc(C)c2/C=C/c2ccc(OC(C)=O)cc2)cc(OC)c1OC,-1.58%,–

SMILES,"activity, negative = fluorescence increase",Potency
O=C(Nc1ccc([N+](=O)[O-])cc1)C(Cc1ccccc1)N1C(=O)c2cccc3cccc(c23)C1=O (stereo not given),–,14 µM (active)
CCOc1cc(C#N)c(NC(=O)c2cccnc2)cc1OCC,-0.835%,–
Cc1cc([N+](=O)[O-])ccc1-c1ccc(/C=N/NC(=O)c2ccc(Br)o2)o1,–,16.4 µM (active)
CCn1c2ccccc2c2c3ncc4cccn4c3ccc21,–,23.1 µM (active)
COc1cc2c(c(OC)c1OC)-c1ccc(N(C)CC(OC)OC)c(=O)cc1[C@@H](NC(C)=O)CC2,-15.4%,–
CCS(=O)(=O)N1CCc2cc(C(=O)N3CCN(c4cccc(C(F)(F)F)c4)CC3)ccc21,1.28% [at 46.1 µM],–
COc1cc(OC)cc(C(=O)N2CC(=O)Nc3ccccc32)c1,-6.01%,–
COc1cc(/C=C/C(=O)c2ccc([N+](=O)[O-])o2)ccc1O,-11.6%,–
COc1cc(SC)ccc1C(=O)N1CCN(c2ccccc2OC)CC1,-7.48%,–
CCOc1cc(N(CC)CC)ccc1/C=C(/C#N)c1nc2ccccc2[nH]1,–,4.61 µM (active)
O=C(NC(=S)Nc1ccc(N2CCCCC2)c(Cl)c1)c1ccc2c(c1)OCCO2,-0.693% [at 46.1 µM],–
Nc1c(C(=O)Nc2nc3ccccc3s2)sc2nc(-c3cccs3)ccc12,–,18.4 µM (active)
CCCn1c(CN2CCN(C(=O)OCC)CC2)nc2cc(NC(=O)C(C)C)ccc21,0.103%,–
O=C1NC(=Nc2ccccc2Cl)S/C1=C\c1cc([N+](=O)[O-])ccc1O,-12.2%,–
CC[n+]1ccccc1/C=C1\Sc2ccc(C)cc2N1C,–,20.6 µM (active)
COc1ccc(-n2c(O)c(/C=N/NS(=O)(=O)c3cc(C)ccc3C)c3ccccc3c2=O)cc1OC,–,16.4 µM (active)
COc1cc(/C=C/c2ccnc3ccccc23)ccc1N(C)C,–,20.6 µM (active)
Cn1ccnc1Sc1nc2ccccc2nc1NS(=O)(=O)c1ccccc1,9.44% [at 46.1 µM],–
COc1ccc(S(=O)(=O)N2CCN(C(=O)c3ccc([N+](=O)[O-])o3)CC2)cc1,1.28%,–
COc1ccc(N=Cc2oc3ccc4ccccc4c3c2O)cc1,–,7.31 µM (active)
COc1ccc2nc(Nc3nc(CSc4ccc(C)cc4)cc(=O)[nH]3)nc(C)c2c1,-14.5% [at 46.1 µM],–
COc1ccc(-c2cnc3c(NC=O)cc(-c4ccoc4)cn23)cc1OC,-15.1%,–
CCC1CCCCN1CCCNC(=O)c1ccc2c(c1)N(Cc1ccccc1F)C(=O)c1ccccc1S2(=O)=O (stereo not given),-9.99% [at 46.1 µM],–
O=C1c2cccc3c(N4CCCCC4)ccc(c23)C(=O)N1c1ccccc1O,–,1.3 µM (active)
COc1cc(OC)c(/C=C/c2ccnc3ccccc23)c(OC)c1,-10% [at 46.1 µM],–
